Measurements reported in PubChem BioAssay (Tox21).
Results filed as inconclusive are left out. Calls of active or inactive are those of the source. Unless noted, calls follow the shape of the dose curve; as a rule, active = well fitted curve in the direction sought with a large enough effect in the repeat runs; inconclusive = weak or mixed curves; inactive = no such curve, though single readings can be large; an effect the other way counts as inactive or inconclusive.

What was measured:
[1] = target: Thyrotropin receptor (Homo sapiens) (UniProt P16473); test: qHTS assay to identify small molecule antagonists of the thyroid stimulating hormone receptor (TSHR) signaling pathway (AID 1259385; calls by dose curve; also: % is scaled to controls: 0 for no effect and ±100 for the full control effect; nearly all actives have a fitted effect of over 20% in size)
Thyrotropin receptor (Homo sapiens), sequence (P16473 whole entry, looked up): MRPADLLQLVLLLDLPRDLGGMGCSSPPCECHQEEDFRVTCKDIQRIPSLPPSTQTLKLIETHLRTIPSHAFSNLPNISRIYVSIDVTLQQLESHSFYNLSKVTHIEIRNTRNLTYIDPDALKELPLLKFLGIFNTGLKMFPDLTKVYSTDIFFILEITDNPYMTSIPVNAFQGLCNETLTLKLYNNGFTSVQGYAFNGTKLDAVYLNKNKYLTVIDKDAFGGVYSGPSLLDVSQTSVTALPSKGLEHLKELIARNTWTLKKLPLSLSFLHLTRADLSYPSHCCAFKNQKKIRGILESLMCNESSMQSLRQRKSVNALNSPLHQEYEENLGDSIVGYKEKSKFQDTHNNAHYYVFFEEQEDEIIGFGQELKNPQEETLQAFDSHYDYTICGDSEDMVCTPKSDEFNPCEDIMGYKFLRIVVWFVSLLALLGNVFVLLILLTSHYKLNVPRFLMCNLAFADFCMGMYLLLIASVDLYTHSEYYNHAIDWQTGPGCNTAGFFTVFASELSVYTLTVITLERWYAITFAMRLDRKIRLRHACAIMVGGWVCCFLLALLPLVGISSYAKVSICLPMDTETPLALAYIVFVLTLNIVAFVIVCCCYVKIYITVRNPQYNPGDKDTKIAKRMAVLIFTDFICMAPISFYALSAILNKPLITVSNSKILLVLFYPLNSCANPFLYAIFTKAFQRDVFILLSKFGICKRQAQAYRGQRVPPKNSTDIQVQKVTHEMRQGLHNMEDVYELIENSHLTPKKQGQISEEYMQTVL
In short: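 Antagonist mode: compound-treated TSHR-expressing HEK293 cells were stimulated with 1.5 ng/mL TSH (final) in presence of Ro20-1724 for 30 min at RT. HTRF cAMP detection after 1 h; each compound tested at 15 concentrations, triplicate.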

[2] = qHTS assay to identify small molecule agonists of the estrogen receptor alpha (ER-alpha) signaling pathway in the presence of an antagonist - cell viability counter screen (AID 1259386);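 also: series mostly up to about 92 µM; cells exposed to compounds for 22 h at 37 °C before the viability read; % is scaled to controls: 0 for no effect and ±100 for the full control effect; nearly all actives have a fitted effect of over 30% in size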
In short: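 In this counter screen, compound effects on VM7Luc4E2 viability were tested in the presence of the antagonist ICI-182,780 at 10.0nM final. Compounds were dosed at 15 concentrations, exposure lasted 22hr, and the CellTiter-Fluor signal was read.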

[3] = target: Progesterone receptor (Homo sapiens) (UniProt P06401); test: qHTS assay to identify small molecule agonists of the progesterone receptor (PR) signaling pathway (AID 1346784; calls by dose curve; also: % is scaled to controls: 0 for no effect and ±100 for the full control effect; nearly all actives have a fitted effect of over 30% in size)
Progesterone receptor (Homo sapiens), sequence (P06401 whole entry, looked up): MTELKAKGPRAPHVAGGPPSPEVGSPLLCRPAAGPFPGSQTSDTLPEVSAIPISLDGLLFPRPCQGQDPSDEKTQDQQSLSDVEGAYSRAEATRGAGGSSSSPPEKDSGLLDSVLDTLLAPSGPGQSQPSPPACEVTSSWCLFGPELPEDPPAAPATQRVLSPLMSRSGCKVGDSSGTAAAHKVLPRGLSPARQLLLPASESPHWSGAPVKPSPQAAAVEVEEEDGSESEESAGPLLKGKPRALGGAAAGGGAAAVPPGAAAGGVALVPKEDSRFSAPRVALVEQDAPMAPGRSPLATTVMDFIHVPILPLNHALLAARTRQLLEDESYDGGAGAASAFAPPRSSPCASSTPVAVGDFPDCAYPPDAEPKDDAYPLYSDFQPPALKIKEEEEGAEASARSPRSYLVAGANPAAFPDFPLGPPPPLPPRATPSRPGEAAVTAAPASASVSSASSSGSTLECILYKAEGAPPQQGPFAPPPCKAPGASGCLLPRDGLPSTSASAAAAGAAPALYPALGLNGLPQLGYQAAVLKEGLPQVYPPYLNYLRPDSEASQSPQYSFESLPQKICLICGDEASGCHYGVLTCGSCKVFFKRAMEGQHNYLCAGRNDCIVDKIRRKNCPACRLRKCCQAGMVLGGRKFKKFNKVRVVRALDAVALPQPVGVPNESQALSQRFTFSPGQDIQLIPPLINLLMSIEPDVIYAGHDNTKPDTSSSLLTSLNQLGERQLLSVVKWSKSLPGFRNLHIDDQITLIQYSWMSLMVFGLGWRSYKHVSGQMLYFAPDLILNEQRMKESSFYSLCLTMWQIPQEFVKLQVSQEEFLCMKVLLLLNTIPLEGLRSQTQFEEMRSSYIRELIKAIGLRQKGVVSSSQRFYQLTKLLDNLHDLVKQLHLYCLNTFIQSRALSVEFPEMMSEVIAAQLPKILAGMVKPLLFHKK
In short: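 PR-UAS-bla HEK 293T cells (beta-lactamase reporter under UAS) in 2% charcoal-stripped FBS, dosed with 23 nL compound after 6 hr, incubated 16hr at 37C. LiveBLAzer B/G FRET substrate added, fluorescence read after 2 hours.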

[4] = target: Progesterone receptor (Homo sapiens) (UniProt P06401); test: qHTS assay to identify small molecule antagonists of the progesterone receptor (PR) signaling pathway (AID 1346795; active = well fitted inhibition curve with a large enough effect in the signal ratio in the repeat runs, not every such curve was filed as active; the % refers to the signal ratio; also: % is scaled to controls: 0 for no effect and ±100 for the full control effect)
In short: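 PR-UAS-bla HEK293T cells with beta-lactamase reporter under UAS control, in 2% charcoal-stripped FBS, treated with compounds plus 1 nM promegestone (R5020, final) for 16 hr at 37C. Read-out: FRET beta-lactamase substrate fluorescence after 2 hr at room temperature.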

[5] = qHTS assay to identify small molecule agonists of the progesterone receptor (PR) signaling pathway - cell viability counter screen (AID 1346799; calls by dose curve; also: % is scaled to controls: 0 for no effect and ±100 for the full control effect; nearly all actives have a fitted effect of over 45% in size)
In short: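 Counter screen in the PR-UAS-bla HEK293T wells (2% charcoal-stripped FBS, 16 h compound exposure at 37 C) after the bla read. CellTiter-Glo added, 30 min at room temperature, luminescence read as cell viability.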

[6] = qHTS assay to identify small molecule antagonists of the TGF-beta/Smad signaling pathway - cell viability counter screen (AID 1346824); also: % is scaled to controls: 0 for no effect and ±100 for the full control effect; nearly all actives have a fitted effect of over 50% in size
In short: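 Cytotoxicity counter-screen run in the same wells as the beta-lactamase Smad reporter read: CellTiter-Glo luminescence after 30 min at room temperature. HEK 293T SBE-bla cells had 5 hr compound exposure at 37 C with TGF-beta1 (0.25 ng/mL stock).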

[7] = qHTS assay to identify small molecule agonists of the TGF-beta/Smad signaling pathway - cell viability counter screen (AID 1346829); also: top concentration of the series differs between compounds; % is scaled to controls: 0 for no effect and ±100 for the full control effect; nearly all actives have a fitted effect of over 45% in size
In short: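 Tox21 qHTS format: SBE-bla HEK 293T cells treated with DMSO-dissolved compounds for 5 hr; CellTiter-Glo luminescence after 30 min at room temperature.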

[8] = qHTS assay to identify small molecule agonists of the TGF-beta/Smad signaling pathway (AID 1346859; active = well fitted activation curve with a large enough effect in the signal ratio in the repeat runs, not every such curve was filed as active; the % refers to the signal ratio; also: series mostly up to about 77 µM; % is scaled to controls: 0 for no effect and ±100 for the full control effect)
In short: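 SBE-bla HEK293T cells plated overnight, then compound exposure for 5 h at 37 C. Beta-lactamase reporter read with LiveBLAzer B/G FRET substrate after 2 h at room temperature, fluorescence at 405 nm excitation, 460/530 nm emission.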

[9] = target: Thyrotropin-releasing hormone receptor (Homo sapiens) (UniProt P34981); test: qHTS assay to identify small molecule antagonists of the thyrotropin-releasing hormone receptor (TRHR) signaling pathway (AID 1346877; active = well fitted inhibition curve with a large enough effect in the repeat runs, not every such curve was filed as active; also: series mostly up to about 51 µM; % is scaled to controls: 0 for no effect and ±100 for the full control effect)
Thyrotropin-releasing hormone receptor (Homo sapiens), sequence (P34981 whole entry, looked up): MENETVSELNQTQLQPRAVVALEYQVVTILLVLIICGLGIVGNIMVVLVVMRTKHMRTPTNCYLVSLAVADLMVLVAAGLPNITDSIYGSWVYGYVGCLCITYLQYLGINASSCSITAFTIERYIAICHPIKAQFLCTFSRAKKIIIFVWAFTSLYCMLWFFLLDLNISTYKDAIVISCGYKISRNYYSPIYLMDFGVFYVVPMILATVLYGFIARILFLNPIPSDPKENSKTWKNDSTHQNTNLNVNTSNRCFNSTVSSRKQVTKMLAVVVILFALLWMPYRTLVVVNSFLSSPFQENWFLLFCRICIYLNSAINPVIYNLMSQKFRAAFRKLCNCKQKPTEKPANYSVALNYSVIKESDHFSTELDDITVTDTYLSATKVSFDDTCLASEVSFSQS
In short: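 Kinetic fluorescence (3 min, 1 s resolution) following stimulation with TRH at 1 nM final; HEK293 cells bearing human TRHR; 5 min compound preincubation at RT; concentration-response over 15 points, triplicates.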

[10] = target: Thyrotropin-releasing hormone receptor (Homo sapiens) (UniProt P34981); test: qHTS assay to identify small molecule agonists of the thyrotropin-releasing hormone receptor (TRHR) signaling pathway (AID 1346891; calls by dose curve; also: series mostly up to about 58 µM; % is scaled to controls: 0 for no effect and ±100 for the full control effect)
In short: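 HEK293 cells expressing TRHR plated 18 h at 37 C/5% CO2, calcium dye-loaded 2 h at 37 C, then compound added (agonist mode); kinetic calcium fluorescence read 3 min at 1 s intervals; 15 concentrations in triplicate.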

[11] = Human pregnane X receptor (PXR) small molecule agonists, qHTS cell viability counter screen (AID 1346977); also: % is scaled to controls: 0 for no effect and ±100 for the full control effect; nearly all actives have a fitted effect of over 50% in size
In short: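 PXR-Luc HepG2 cells (2,000/well, 5% charcoal-stripped FBS) preincubated 5 hr, then exposed to compounds 24 hr at 37 C. Viability read in the same wells by CellTiter-Fluor fluorescence, reagent added at 23 hr, 1 hr incubation.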

[12] = Caspase-3/7 induction in CHO-K1 cells by small molecules, qHTS cell viability counter screen (AID 1346979); also: % is scaled to controls: 0 for no effect and ±100 for the full control effect; nearly all actives have a fitted effect of over 35% in size
In short: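 Wild-type CHO-K1 cells (1,500/well) treated with compound after 5 h plating; after 16 h at 37C, viability read as CellTiter-Fluor fluorescence following 1 h reagent incubation, in the same wells as the caspase read.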

[13] = Caspase-3/7 induction in CHO-K1 cells by small molecules, qHTS assay (AID 1346980); also: % is scaled to controls: 0 for no effect and ±100 for the full control effect; nearly all actives have a fitted effect of over 15% in size
In short: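 Luminescent Caspase-Glo 3/7 read (30min, room temperature) quantified apoptosis induction. Cells were wild-type CHO-K1, treated with compound for 17hr at 37 C and 5% CO2.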

[14] = Caspase-3/7 induction in HepG2 cells by small molecules, qHTS cell viability counter screen (AID 1346981); also: series mostly up to about 92 µM; % is scaled to controls: 0 for no effect and ±100 for the full control effect; nearly all actives have a fitted effect of over 30% in size
In short: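 In this quantitative HTS counter screen, compounds delivered in DMSO were left on unmodified HepG2 cells for 16 hr at 37 C. Viability was then determined fluorometrically with CellTiter-Fluor, in parallel with caspase-3/7 induction in the same wells.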

[15] = target: Nuclear receptor subfamily 1 group I member 2 (Homo sapiens) (UniProt O75469); test: Human pregnane X receptor (PXR) small molecule agonists, qHTS assay (AID 1346982); also: nearly all actives have a fitted effect of over 35% in size; also: potency is read from the fitted curve at half-maximal effect
Nuclear receptor subfamily 1 group I member 2 (Homo sapiens), sequence (O75469 whole entry, looked up): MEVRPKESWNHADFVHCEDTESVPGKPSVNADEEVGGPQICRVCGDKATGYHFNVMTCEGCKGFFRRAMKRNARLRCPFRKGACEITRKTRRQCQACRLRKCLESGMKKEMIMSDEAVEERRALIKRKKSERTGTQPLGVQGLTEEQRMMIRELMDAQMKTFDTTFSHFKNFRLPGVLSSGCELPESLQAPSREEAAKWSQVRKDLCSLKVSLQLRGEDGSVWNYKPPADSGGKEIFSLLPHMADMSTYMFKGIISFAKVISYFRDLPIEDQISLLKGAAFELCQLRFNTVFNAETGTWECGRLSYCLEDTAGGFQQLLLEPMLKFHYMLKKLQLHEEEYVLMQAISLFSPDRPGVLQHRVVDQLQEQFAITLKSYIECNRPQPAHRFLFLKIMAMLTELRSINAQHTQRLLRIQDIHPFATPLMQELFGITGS
In short: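 Reporter HepG2 cells expressing PXR-Luc are cultured in charcoal-stripped FBS (5%), treated with compounds for 24 hr at 37 C, and assayed by ONE-Glo luminescence after 30 min at room temperature.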

[16] = Caspase-3/7 induction in HepG2 cells by small molecules, qHTS assay (AID 1346978); also: % is scaled to controls: 0 for no effect and ±100 for the full control effect; nearly all actives have a fitted effect of over 15% in size
In short: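 Caspase-3/7 induction was measured by Caspase-Glo 3/7 luminescence (30 min, room temperature) after a 17 hr compound exposure of wild-type HepG2 cells seeded at 2,000 per well and pre-incubated 5 hr.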

[17] = target: Nuclear receptor subfamily 1 group I member 2 (Rattus norvegicus) (UniProt Q9R1A7); test: Rat pregnane X receptor (rPXR) activation by small molecules, qHTS assay (AID 1346983); conditions: rPXR luciferase reporter cells, One-Glo luminescence, 24 h; max activation: hits give high values; also: % is scaled to controls: 0 for no effect and ±100 for the full control effect; nearly all actives have a fitted effect of over 20% in size
Nuclear receptor subfamily 1 group I member 2 (Rattus norvegicus), sequence (Q9R1A7 whole entry, looked up): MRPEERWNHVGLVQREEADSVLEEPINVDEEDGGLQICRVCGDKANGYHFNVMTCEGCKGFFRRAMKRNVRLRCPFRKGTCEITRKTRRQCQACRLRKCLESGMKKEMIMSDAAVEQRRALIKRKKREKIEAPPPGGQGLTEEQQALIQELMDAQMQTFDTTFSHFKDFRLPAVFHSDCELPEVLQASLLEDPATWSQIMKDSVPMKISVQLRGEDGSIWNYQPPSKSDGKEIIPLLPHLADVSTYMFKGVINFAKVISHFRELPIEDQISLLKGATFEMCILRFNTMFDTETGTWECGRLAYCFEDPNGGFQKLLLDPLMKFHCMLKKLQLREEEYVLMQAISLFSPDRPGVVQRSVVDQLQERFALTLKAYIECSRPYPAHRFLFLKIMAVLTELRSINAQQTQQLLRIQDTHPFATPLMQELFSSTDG
In short: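 Luminescent readout (One-Glo luciferase, 30 min room temperature) followed 24 hr compound treatment at 37 C of rPXR cells plated 2,000 per well and preincubated 5hr; qHTS format with compounds delivered in DMSO.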

[18] = qHTS assay to identify small molecule antagonists of the progesterone receptor (PR) signaling pathway - cell viability counter screen (AID 1346798); also: series mostly up to about 92 µM; % is scaled to controls: 0 for no effect and ±100 for the full control effect; nearly all actives have a fitted effect of over 50% in size
In short: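 PR-UAS-bla HEK293T cells, 3,000/well in 2% charcoal-stripped FBS medium, dosed with compounds plus R5020 agonist and incubated 16 h at 37C. Viability then measured in the same wells by CellTiter-Glo luminescence after 30 min at RT.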

[19] = target: Nuclear receptor subfamily 1 group I member 2 (Homo sapiens) (UniProt O75469); test: CYP3A4 induction through human pregnane X receptor (PXR) by small molecules, qHTS assay (AID 1346984); also: potency is read from the fitted curve at half-maximal effect; nearly all actives have a fitted effect of over 40% in size
In short: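 Induction measured in HepG2-based DPX-2 cells co-expressing human PXR and a CYP3A4 promoter-driven luciferase. After a 24-hour compound exposure, cells received CYP3A4 luciferin substrate at 3uM final for 3 hours, and light output was then recorded.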

[20] = target: Nuclear receptor subfamily 1 group I member 2 (Homo sapiens) (UniProt O75469); test: Human pregnane X receptor (PXR) activation by small molecules, qHTS assay (AID 1346985); also: potency is read from the fitted curve at half-maximal effect; nearly all actives have a fitted effect of over 40% in size
In short: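 DPX-2 cells (HepG2 co-transfected with a PXR response element and a CYP3A4-promoter luciferase construct) were seeded at 2,000 per well, rested 5 hr at 37C, then exposed to DMSO-dissolved compounds for 24 hr. Activation was read as luciferase luminescence.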

CCCC(=O)OCCC(C)C
inactive: Potency [1] | Potency [2] | Potency [3] | Potency [4] | Potency [5] | outcome [6] | outcome [7] | outcome [8] | outcome [9] | outcome [10] | Potency [11] | Potency [12] | Potency [13] | Potency [14] | Potency [15]

O=C(c1ccco1)N1CCNCC1
inactive: Potency [1] | Potency [2] | Potency [3] | Potency [4] | Potency [5] | outcome [6] | outcome [7] | outcome [8] | outcome [9] | outcome [10] | Potency [11] | Potency [16] | Potency [12] | Potency [13] | Potency [14] | Potency [15]

CC(C(=O)O)c1ccc2c(c1)Cc1cccnc1O2 (stereo unspecified)
inactive: Potency [1] | Potency [2] | Potency [3] | Potency [4] | Potency [5] | outcome [6] | outcome [7] | outcome [9] | outcome [10] | Potency [11] | Potency [16] | Potency [12] | Potency [13] | Potency [14] | max activation [17] -0.373%

O=P(c1ccccc1)(c1ccccc1)c1ccccc1
active: Potency [15] 27.3 µM
inactive: Potency [1] | Potency [2] | Potency [3] | Potency [4] | Potency [5] | outcome [7] | outcome [8] | outcome [10] | Potency [16] | Potency [12] | Potency [14]

CCCC1CCCC(=O)O1 (stereo unspecified)
inactive: Potency [1] | Potency [2] | Potency [3] | Potency [4] | Potency [5] | outcome [7] | outcome [9] | outcome [10] | Potency [11] | Potency [16] | Potency [14] | Potency [15]

C=CC(=O)NC(C)(C)C
inactive: Potency [1] | Potency [2] | Potency [3] | Potency [4] | outcome [6] | outcome [7] | outcome [8] | outcome [9] | outcome [10] | Potency [11] | Potency [16] | Potency [12] | Potency [13] | Potency [14] | Potency [15]

CC1(C)CC(=O)CC(C)(C)N1
inactive: Potency [1] | Potency [2] | Potency [3] | Potency [4] | Potency [18] | Potency [5] | outcome [7] | outcome [8] | outcome [10] | Potency [16] | Potency [12] | Potency [13] | Potency [14] | Potency [15]

CC(C)(Cc1c[nH]c2ccccc12)NCC(O)COc1ccccc1C#N (stereo unspecified)
active: Potency [19] 12.6 µM | Potency [20] 28.2 µM
inactive: Potency [1] | Potency [2] | Potency [3] | Potency [4] | outcome [6] | outcome [7] | outcome [8] | outcome [9] | outcome [10] | Potency [16] | Potency [12] | Potency [13] | Potency [14] | Potency [15] | max activation [17] 11.7%

C[Si](C)(C)O[Si](C)(C)O[Si](C)(C)C
inactive: Potency [1] | Potency [2] | Potency [3] | Potency [4] | Potency [5] | outcome [6] | outcome [7] | outcome [9] | outcome [10] | Potency [11] | Potency [16] | Potency [12] | Potency [13] | Potency [14] | Potency [15]
